Results on 34 compounds are retold here after PubChem BioAssay (EPA / NIEHS).

A word on the AC50: it is the midpoint of the concentration-response curve, whichever way the signal moves.

Activity calls are given as the source filed them. How the source made its calls: active means hit-call score of the fitted dose curve at least 0.9, where 1 is the maximum; inactive means score below 0.9.

Sequence of Retinoic acid receptor alpha (Homo sapiens) (P10276 whole entry, looked up): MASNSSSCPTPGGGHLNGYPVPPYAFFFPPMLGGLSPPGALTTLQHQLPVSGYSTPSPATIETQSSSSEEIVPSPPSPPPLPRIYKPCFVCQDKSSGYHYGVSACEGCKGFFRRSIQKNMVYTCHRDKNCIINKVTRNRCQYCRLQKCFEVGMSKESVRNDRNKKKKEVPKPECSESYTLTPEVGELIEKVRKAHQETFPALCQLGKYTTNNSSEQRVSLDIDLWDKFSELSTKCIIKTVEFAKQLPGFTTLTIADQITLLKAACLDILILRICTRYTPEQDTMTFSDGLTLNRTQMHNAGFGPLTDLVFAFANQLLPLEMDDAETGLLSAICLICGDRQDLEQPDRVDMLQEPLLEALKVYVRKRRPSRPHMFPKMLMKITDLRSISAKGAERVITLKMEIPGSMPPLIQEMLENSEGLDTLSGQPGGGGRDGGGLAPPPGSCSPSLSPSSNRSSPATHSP

Test system in one test: not listed separately
Briefly: ATG_BRE_CIS: Attagene CIS-FACTORIAL HepG2 Assay for human Bone Morphogenetic Protein (BMP) Response Element (BRE) (AID 2282933). To be noted: HepG2 BMP response element reporter, Attagene transcription factor profiling; actives raise or lower the signal. A digest of the protocol:
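After a 24 h chemical treatment, transiently transfected HepG2 cells were lysed for RNA; reporter transcripts were quantified by fluorescent RT-PCR and capillary electrophoresis, normalised to DMSO.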
Take `CCO[Si](CCC(F)(F)C(F)(F)C(F)(F)C(F)(F)C(F)(F)C(F)(F)F)(OCC)OCC`: the outcome was inactive.

Turning to `FC(F)(F)C(F)(F)C(F)(F)C(F)(F)CCI`, the outcome was inactive.

Take `O=C(O)C(F)(F)C(F)(F)C(F)(F)C(F)(F)C(F)(F)C(F)(F)C(F)(F)C(F)(F)Cl`: the outcome was inactive.

For the compound `Cc1ccc(S(=O)(=O)NCl)cc1`, the compound was classed as inactive.

As to `O=C(O)C(F)(F)C(F)(F)C(F)(F)C(F)(F)C(F)(F)C(F)(F)C(F)(F)C(F)(F)C(F)(F)C(F)F`, the result was inactive.

For `C1COCCN1`, the compound was classed as inactive.

For the compound `CC/C=C\CCOC(=O)c1ccccc1`, the result was inactive.

`OCC(F)(F)C(F)(F)C(F)(F)C(F)F`: the outcome was inactive.

In the case of `FC(F)(F)C(F)(F)C(F)(F)C(F)(F)C(F)(F)C(F)(F)CC1CO1` (stereo unspecified), the compound was called inactive.

In the case of `COC(OC(C)=O)c1ccccc1` (stereo unspecified), the compound was classed as inactive.

With `NC(=O)C(F)(F)C(F)(F)C(F)(F)C(F)(F)F`, the result was inactive.

Take `O=C(O)C(F)(F)C(F)(F)OC(F)(F)F`: the outcome was inactive.

Take `O=C(Cl)C(F)(F)C(F)(F)C(F)(F)C(F)(F)C(F)(F)C(F)(F)C(F)(F)C(F)(F)F`: the result was inactive.

As to `O=S(=O)(OCCOC(F)(F)F)C(F)(F)F`, the call was inactive.

For the compound `FC(F)(F)C(F)(F)C(F)(F)CI`, the compound was classed as inactive.

`CC/C=C\CCOC(C)=O`: the compound was classed as inactive.

Consider `CS(C)(=O)=O`, for which the outcome was inactive.

In the case of `OCC(F)(F)C(F)(F)C(F)(F)F`, the outcome was inactive.

As to `c1ccc(B(c2ccccc2)c2ccccc2)cc1`, the compound was called inactive.

In the case of `FC(F)(F)C(F)(F)C(F)(F)C(F)(F)C(F)(F)C(F)(F)C(F)(F)C(F)(F)F`, the compound was called inactive.

For the compound `CCN(CC)c1ccc2c(C)cc(=O)oc2c1`, the AC50 was 143 µM (active).

Regarding `C=CC(F)(F)C(F)(F)C(F)(F)C(F)(F)C(F)(F)C(F)(F)C(F)(F)C(F)(F)F`, the compound was called inactive.

In the case of `CC(Cc1ccc(O)c(O)c1)C(C)Cc1ccc(O)c(O)c1` (stereo unspecified), the result was inactive.

Consider `CCCCCCCCCCCCCCCC[N+](C)(C)Cc1ccccc1`, for which the call was inactive.

Turning to `FC(F)(F)C(F)(F)C(F)(F)C(F)(F)C(F)(F)C(F)(F)C(F)(F)Br`, the call was inactive.

Turning to `CC(C)=CCCC(C)CCOC(=O)C(C)C` (stereo unspecified), the compound was called inactive.

`C(=C(c1ccccc1)c1ccccc1)c1ccccc1`: the call was inactive.

As for `COC(=O)CCC(F)(F)C(F)(F)C(F)(F)C(F)(F)F`, the call was inactive.

On to `C#C[C@]1(O)CC[C@H]2[C@@H]3CCc4cc(OC)ccc4[C@H]3CC[C@@]21C`, for which the compound was called inactive.

For `O=S(=O)(OCC(F)F)C(F)(F)F`, the call was inactive.

Consider `CC(CCl)OP(=O)(OC(C)CCl)OC(C)CCl` (stereo unspecified), for which the compound was classed as inactive.

On to `FC(F)(F)C(F)(F)C(F)(F)C(F)(F)C(F)(F)C(F)(F)C(F)(F)I`, for which the outcome was inactive.

Turning to `C=CC(F)(F)C(F)(F)C(F)(F)C(F)(F)C(F)(F)C(F)(F)C(F)(F)C(F)(F)C=C`, the call was inactive.

Regarding `CCCCCC=O`, the call was inactive.

A further test concerns the target Retinoic acid receptor alpha (Homo sapiens) (UniProt P10276). Briefly: ATG_DR5_RAR_CIS: Attagene CIS-FACTORIAL HepG2 Assay for human Retinoic Acid Receptor Alpha (RARE), DR5 submotif (AID 2282934). The note with it: HepG2 Attagene cis-factorial RARE DR5 reporter, mRNA; actives raise or lower the signal. A digest of the protocol: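 HepG2, transient cis-reporter transfection, 24 h exposure. mRNA readout: RT-PCR, FAM label, HpaI cut, capillary electrophoresis. DMSO baseline, gain/loss fitting.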
As to `CCO[Si](CCC(F)(F)C(F)(F)C(F)(F)C(F)(F)C(F)(F)C(F)(F)F)(OCC)OCC`, the result was inactive.

In the case of `FC(F)(F)C(F)(F)C(F)(F)C(F)(F)CCI`, the compound was called inactive.

Take `O=C(O)C(F)(F)C(F)(F)C(F)(F)C(F)(F)C(F)(F)C(F)(F)C(F)(F)C(F)(F)Cl`: the compound was called inactive.

In the case of `O=C(O)C(F)(F)C(F)(F)C(F)(F)C(F)(F)C(F)(F)C(F)(F)C(F)(F)C(F)(F)C(F)(F)C(F)F`, the compound was called inactive.

For `C1COCCN1`, the compound was classed as inactive.

`CC/C=C\CCOC(=O)c1ccccc1`: the result was inactive.

For `OCC(F)(F)C(F)(F)C(F)(F)C(F)F`, the result was inactive.

In the case of `FC(F)(F)C(F)(F)C(F)(F)C(F)(F)C(F)(F)C(F)(F)CC1CO1` (stereo unspecified), the outcome was inactive.

Regarding `COC(OC(C)=O)c1ccccc1` (stereo unspecified), the outcome was inactive.

For the compound `NC(=O)C(F)(F)C(F)(F)C(F)(F)C(F)(F)F`, the call was inactive.

Regarding `O=C(O)C(F)(F)C(F)(F)OC(F)(F)F`, the call was inactive.

Regarding `O=C(Cl)C(F)(F)C(F)(F)C(F)(F)C(F)(F)C(F)(F)C(F)(F)C(F)(F)C(F)(F)F`, the outcome was inactive.

With `O=S(=O)(OCCOC(F)(F)F)C(F)(F)F`, the compound was called inactive.

Turning to `FC(F)(F)C(F)(F)C(F)(F)CI`, the compound was classed as inactive.

Take `CC/C=C\CCOC(C)=O`: the outcome was inactive.

For `CS(C)(=O)=O`, the compound was called inactive.

As to `OCC(F)(F)C(F)(F)C(F)(F)F`, the compound was classed as inactive.

Consider `c1ccc(B(c2ccccc2)c2ccccc2)cc1`, for which the result was inactive.

With `FC(F)(F)C(F)(F)C(F)(F)C(F)(F)C(F)(F)C(F)(F)C(F)(F)C(F)(F)F`, the call was inactive.

Regarding `CCN(CC)c1ccc2c(C)cc(=O)oc2c1`, the call was inactive.

As for `C=CC(F)(F)C(F)(F)C(F)(F)C(F)(F)C(F)(F)C(F)(F)C(F)(F)C(F)(F)F`, the outcome was inactive.

Turning to `CC(Cc1ccc(O)c(O)c1)C(C)Cc1ccc(O)c(O)c1` (stereo unspecified), the compound was classed as inactive.

As to `CCCCCCCCCCCCCCCC[N+](C)(C)Cc1ccccc1`, the result was inactive.

Consider `FC(F)(F)C(F)(F)C(F)(F)C(F)(F)C(F)(F)C(F)(F)C(F)(F)Br`, for which the call was inactive.

Take `CC(C)=CCCC(C)CCOC(=O)C(C)C` (stereo unspecified): the result was inactive.

Regarding `C(=C(c1ccccc1)c1ccccc1)c1ccccc1`, the compound was classed as inactive.

In the case of `COC(=O)CCC(F)(F)C(F)(F)C(F)(F)C(F)(F)F`, the result was inactive.

For `C#C[C@]1(O)CC[C@H]2[C@@H]3CCc4cc(OC)ccc4[C@H]3CC[C@@]21C`, the compound was called inactive.

`O=S(=O)(OCC(F)F)C(F)(F)F`: the outcome was inactive.

`CC(CCl)OP(=O)(OC(C)CCl)OC(C)CCl` (stereo unspecified): the call was inactive.

Consider `FC(F)(F)C(F)(F)C(F)(F)C(F)(F)C(F)(F)C(F)(F)C(F)(F)I`, for which the compound was classed as inactive.

As for `C=CC(F)(F)C(F)(F)C(F)(F)C(F)(F)C(F)(F)C(F)(F)C(F)(F)C(F)(F)C=C`, the result was inactive.
